Luciferase inh: Firefly luciferase inhibition profiling of diverse chemical library using quantitative high-throughput screening. Luciferin 4-monooxygenase (Photinus pyralis), P08659. purified P. pyralis luciferase, luminescence, biochemical. Potency, µM (top dose mostly 115 µM), hits mostly inhibitors. actives 2.5% (n = 76,000). AID 1347043, 2019; note: nearly all actives have a fitted effect of over 65% in size
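FLuc 10nM, D-luciferin 10uM, ATP 10uM, Mg acetate 10mM, Tris acetate pH 7.5, Tween/BSA; cpd qHTS; enzyme added last; CCD luminescence.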
GPT2 inh: Primary qHTS assay for inhibitors of Glutamate pyruvate transaminase 2 (GPT2); Recombinant GPT2, coupled pyruvate oxidase/HRP Amplex Red fluorescence; Potency, µM (top dose mostly 57.7 µM), without a hit: at the top dose activity change, negative = inhibition, actives largely listed as inhibitors; actives 0.25% (n = 100,000); AID 1671188, 2021; Alanine aminotransferase 2 (Homo sapiens), Q8TD30; note: nearly all actives have a fitted effect of over 60% in size
Target sequence (Q8TD30 whole entry, looked up): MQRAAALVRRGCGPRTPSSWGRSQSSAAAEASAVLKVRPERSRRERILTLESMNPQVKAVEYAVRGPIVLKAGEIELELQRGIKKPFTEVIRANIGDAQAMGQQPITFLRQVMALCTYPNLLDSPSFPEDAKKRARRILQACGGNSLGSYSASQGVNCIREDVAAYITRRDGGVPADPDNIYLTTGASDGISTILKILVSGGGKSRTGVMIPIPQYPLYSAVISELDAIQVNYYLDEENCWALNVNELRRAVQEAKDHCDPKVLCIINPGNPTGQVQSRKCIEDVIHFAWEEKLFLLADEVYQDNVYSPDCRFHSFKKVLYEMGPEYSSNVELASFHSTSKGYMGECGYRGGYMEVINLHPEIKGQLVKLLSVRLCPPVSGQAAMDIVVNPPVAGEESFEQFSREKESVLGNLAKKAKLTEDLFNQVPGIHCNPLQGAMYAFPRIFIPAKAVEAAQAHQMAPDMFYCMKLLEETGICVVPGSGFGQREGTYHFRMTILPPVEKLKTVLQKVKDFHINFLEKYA
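Fluorescence of coupled pyruvate oxidase/HRP/Amplex Red system (50uM Amplex, 30 min, dark) reports pyruvate formed by GPT2. Enzyme reaction: 10ng/uL GPT2, 2mM L-alanine, 250uM a-KG, 30 min room temperature, pH 7.5; 50uM AOA control.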
3T3 cytotox: Cytotoxic Profiling in NIH 3T3 Cell Line of Diverse Libraries Using Quantitative High-Throughput Screening; NIH 3T3 viability, CellTiter-Glo ATP luminescence, 48-72 h; Potency, µM (top dose mostly 96.7 µM), for inactives: at the highest dose activity change, negative = cytotoxicity, most hits filed as inhibitors; actives 4.3% (n = 94,000); note: nearly all actives have a fitted effect of over 55% in size
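Cytotoxicity was measured by CellTiter-Glo ATP luminescence after 48 or 72 h compound exposure at 37 °C. Mouse NIH 3T3 fibroblasts were seeded at 400 cells/well and dosed by 23 nL pin transfer.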
HEK cytotox: Cytotoxic Profiling in HEK 293 Cell Line of Diverse Libraries Using Quantitative High-Throughput Screening | HEK 293 viability, ATP luminescence (CellTiter-Glo), 48-72 h | actives 6.6% (n = 94,000) | Potency, µM (series often up to 115 µM), inactives show at the highest dose activity change, negative = cytotoxicity, most hits filed as inhibitors; note: nearly all actives have a fitted effect of over 60% in size
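HEK 293 seeded at 250 cells/well receive compound via pintool. After 48 or 72 hr at 37 degree Celsius, 5% CO2 and 95% humidity, CellTiter-Glo is dispensed and luminescence read following 10 min at room temperature.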
NPR1 antag: Natriuretic polypeptide receptor (hNpr1) antagonism - Primary qHTS | Atrial natriuretic peptide receptor 1 (Homo sapiens), P16066 | HEK293 hNpr1 GloSensor cGMP, ANP-stimulated luminescence | Potency, µM (series often up to 46.3 µM), for the others: at the top dose activity change, negative = inhibition, actives largely listed as inhibitors | actives 1.6% (n = 76,000); calls by dose curve; note: nearly all actives have a fitted effect of over 60% in size
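Compound pre-incubated 30 min at room temperature on GloSensor-loaded HEK293 cells stably carrying hNpr1 and the pGS-40F cGMP biosensor. Stimulation uses hNppA at 0.1 nM final; luminescence is taken at baseline and 20 min post-agonist.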
Active calls of the source: *; i = inactive; ? = inconclusive; . = no result shown; ! = not active in a repeat; [ ] = dose if it differs, or a comment. The list is not random: actives were taken first. Their share in the collection is about 10%. Unless noted, calls come from the whole dose curve; as a rule, active = well fitted curve in the direction sought with a large enough effect; inconclusive = small, poorly fitted or top-dose-only effect, or another doubt; inactive = no such curve, though single readings can be large; an effect the other way counts as inactive or inconclusive. % is set by controls: 0 for no effect and ±100 for the full control effect; potency is the fitted concentration of half-maximal effect.

SMILES | Luciferase inh | GPT2 inh | 3T3 cytotox | HEK cytotox | NPR1 antag
CCOC(=O)[C@@H]1[C@@H](OC)C(=O)N(C)C12CCN([S+](=O)([O-])c1ccc(C(C)=O)cc1)CC2 | . | . | ? | 3% | .
CC(O)CN1CCC(=O)N(C2CCCC2)Cc2ccccc21 (centres undefined) | . | . | ? | -29% | .
COCCN[C@@H]1C[C@@H]2c3[nH]c4ccccc4c3C[C@@H](C(=O)OC)N2[C@H](c2cccc(OC)c2)C1 | i | ? | ? | 22µM* | ?
O=C(c1ccc2[nH]ccc2c1)N1CCN(C(=O)c2nnn3c2COC(c2ccccc2)C3)CC1 (centres undefined) | i | i | -11% | 79µM* | -15%
Cc1ccc(C(=O)N2CCC(CCC(=O)N3CCCCC3)CC2)cc1 | 28µM* | -1% | -13% | ? | 2%
COc1ccc(CN2CC(Oc3ccccc3C(=O)NC3CC3)C2)c(OC)c1 | i | i | -27% | ? | -2%
COCCN1CCN(C[C@@H]2C=C(C)[C@H](Cc3nnc(C)o3)C[C@H]2C(C)C)CC1 | i | -1%[88.5 µM] | ? | 89µM* | -3%[70.6 µM]
O=C(c1ccncc1)N1CCC2(CC1)N=C(c1ccccc1)NO2 | i | i | i | 7% | 4%
COc1ccc(-c2nc(C3CC3)nc3c2CCN(C(=O)c2ccccc2F)CC3)cc1 | . | i | -24% | ? | .
CC(=O)Nc1ccc(-c2ccc(=O)n3c2[C@@H]2C[C@@H](CN(C(=O)Nc4cccc(C#N)c4)C2)C3)cc1 | i | 1% | 3% | 32µM* | 4%
Cc1ccc(Cc2nc(C3CC(=O)N(c4ccc(Cl)cc4)C3)no2)cc1 (centres undefined) | i | i | ? | ? | -12%
Cc1nn(-c2ccc(C(C)C)cc2)c(C)c1[C@@H]1C=C[C@@H](NC(=O)Nc2ccc(Cl)cc2)C1 | i | 2% | ? | ? | -19%
O=C(CCC[C@H]1NC[C@@H]2C[C@H]1CN(Cc1ccccc1)C2)Nc1ccc(F)cc1F | i | -10% | -20% | ? | -1%
Cc1ccsc1C(=O)N1CCC2(CC1)CC(N(C(=O)c1ccccc1)C1CC1)CCO2 (centres undefined) | i | 0% | ? | 50µM* | -7%
CN(C)c1cccc(-c2cnc(Nc3ccncc3)c3c2CCO3)c1 | i | 1%[88.5 µM] | 50µM* | 56µM* | -13%[70.6 µM]
CCc1noc([C@@H]2CC(F)(F)CN2C(=O)c2ccoc2C)n1 | 35µM* | 2% | -9% | ? | -4%
COc1ccccc1NC(=O)N1C[C@@H]2C[C@H](C1)c1c(-c3ccc(NC(C)=O)cc3)ccc(=O)n1C2 | i | i | -12% | -3% | -3%
O=C(N[C@H]1CO[C@H]2[C@@H]1OC[C@@H]2n1nnnc1-c1ccc2c(c1)OCO2)c1ccccc1 | i | 0%[88.5 µM] | ? | 79µM* | ?
O=C1CC2(CCN(Cc3ccc(F)cc3)CC2)Oc2ccccc21 | i | 2%[88.5 µM] | ? | 50µM* | -1%[70.6 µM]
O=C(NCc1ccc2c(c1)OCO2)C1CCN(c2nccc(Nc3ccccc3Cl)n2)CC1 | . | 0% | 35µM* | 28µM* | .
COc1cccc(-c2cc3c(=O)n(CCNC(=O)Cc4cccc(F)c4)ccn3n2)c1 | 11µM* | i | ? | ? | -3%
CCN1c2cc(C(=O)Nc3ccc(C(F)(F)F)cc3)ccc2C(=O)N2CCCCC21 (centres undefined) | i | i | ? | ? | -4%
CCNC(=O)OC1CN(CC(C)C)C(=O)CN(C(=O)c2cccs2)C1 (centres undefined) | . | . | ? | -12% | .
O=c1cc(N2CCOCC2)oc2c(-c3ccncc3)nccc12 | i | i | 22µM* | ? | 0%[70.6 µM]
Fc1ccc(-c2cnc([C@@H]3COCCN3Cc3cnc4ccccc4c3)[nH]2)c(F)c1 | i | -5%[88.5 µM] | ? | 89µM* | -14%[70.6 µM]
SMILES | Luciferase inh | GPT2 inh | 3T3 cytotox | HEK cytotox | NPR1 antag
O=C(c1ccco1)N1CCc2c(nc(-c3ccc(F)cc3)[nH]c2=O)C1 | i | -8% | ? | 3% | -12%
Cc1ccc2c(ccn2CCNC(=O)Cn2nc3c(cc2=O)CCCCC3)c1 | i | 2% | -7% | i | 3%
Cc1ccc(-c2nc(C(=O)NCc3cccc(C)c3)no2)cc1 | ? | 3% | ? | 79µM* | -3%
CN(C)C(=O)N1CCCC(C(=O)N2CCC3(CC2)CC(=O)Nc2ccccc2O3)C1 (centres undefined) | . | i | -15% | 2% | .
CCN(Cc1ccccc1)C(=O)c1cc(COc2ccccc2)[nH]n1 | i | -13% | ? | ? | 5%
CN1C[C@@H](NC(=O)c2ccc(C#N)cc2)C[C@H]1c1nc(-c2cncnc2)no1 | 45µM* | i | -13%[174 µM] | ? | 2%[70.6 µM]
O=C1[C@@H]2C[C@@H](CN2Cc2cnc3ccccc3c2)Oc2ccccc2N1Cc1ccccc1 | i | -17% | ? | 50µM* | -19%
COc1cccc(CNC(=O)[C@@H]2CCCN2c2nccc(Nc3ccccc3Cl)n2)c1 | . | i | ? | ? | .
FC(F)(F)c1ccc(CN2CCNc3cc(Nc4ccccc4)ncc3C2)cc1 | ? | i | 25µM* | 45µM* | ?
O=C(Cc1cccc(Cl)c1)N1CCN(c2nccc(Nc3ccccc3F)n2)CC1 | . | -4% | ? | 28µM* | .
CCCCCC(=O)Nc1nc2c(s1)C[C@@H]1[C@](C)(CO)[C@H](O)CC[C@@]1(C)[C@@H]2CC(=O)N1CCCCC1 | i | -5% | ? | ? | -4%
CCOC(=O)C1=C(C)N=C2SC=C(CC(=O)N3CCC(C)CC3)N2C1c1cccc(OC)c1 (centres undefined) | i | 2% | ? | ? | -17%
COCC[C@]1(O)CCN(Cc2cc(F)ccc2-n2cccn2)C[C@H]1C | i | -6% | 2% | ? | -14%
Cc1cc(NC(=O)CCn2ccn3nc4c(c3c2=O)CCCC4)ccc1F | i | i | -15% | ? | -2%
CC(C)CCNC(=O)c1ccc2c(c1)CC(=O)N2Cc1ccc(F)cc1 | i | -5% | ? | ? | 0%
COCc1cc(C[C@H]2CNCC[C@H]2CC(=O)N(C)Cc2ccccc2)no1 | i | i | -5%[174 µM] | -6%[172 µM] | -2%[70.6 µM]
CNC(=O)c1cn2cc(-c3ccc(OC)cc3)sc2n1 | . | 4%[88.5 µM] | 100µM* | 71µM* | .
COC(=O)C1=C(C)N=C2SC=C(CC(=O)NCc3ccccc3)N2C1c1ccccc1C (centres undefined) | i | i | ? | 45µM* | -5%

Screens: PubChem BioAssay, National Center for Advancing Translational Sciences (NCATS)
